From PubChem BioAssay (Tox21) come the findings set out here.

A short description of experiment [1]: A CellTox Green Cytotoxicity Assay to monitor cytotoxicity in HepG2 cells - 24 hour (AID 1224878). Further: nearly all actives have a fitted effect of over 45% in size. The method, boiled down:
(§1)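 First, HepG2 cells (600/well) mixed with reagent were plated; second, after 5 h at 37 C they received compounds via pintool; third, fluorescence was measured at 0 h through 40 h at 8 h intervals.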

Experiment [2] can be described thus: A CellTox Green Cytotoxicity Assay to monitor cytotoxicity in HepG2 cells - 40 hour (AID 1224879). Further: nearly all actives have a fitted effect of over 40% in size. In short, it runs like this:
as §1

The nature of experiment [3]: A CellTox Green Cytotoxicity Assay to monitor cytotoxicity in HEK293 cells - 32 hour (AID 1224881). Further: nearly all actives have a fitted effect of over 40% in size. The method, boiled down:
(§2)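 Dead-cell fluorescence measured kinetically: asymmetric cyanine dye, HEK293, 600 cells/well, 5 h settle, 23 nL cpd/DMSO, 37 C, reads 0–40 h every 8 h.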

Experiment [4] is described as follows: A CellTox Green Cytotoxicity Assay to monitor cytotoxicity in HepG2 cells - 0 hour (AID 1224882). Further: nearly all actives have a fitted effect of over 35% in size. The method, boiled down:
as §1

Experiment [5] can be described thus: A CellTox Green Cytotoxicity Assay to monitor cytotoxicity in HepG2 cells - 32 hour (AID 1224883). Further: nearly all actives have a fitted effect of over 50% in size. The method, boiled down: as §1
Experiment [6] in a line: A CellTox Green Cytotoxicity Assay to monitor cytotoxicity in HEK293 cells - 8 hour (AID 1224884). Further: nearly all actives have a fitted effect of over 35% in size. In short, it runs like this:
as §2

A short description of experiment [7]: qHTS RealTime-Glo MT Cell Viability Assay in HepG2 cells - 16 hour (AID 1224885). Further: nearly all actives have a fitted effect of over 50% in size. The method, boiled down:
(§3)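 Viability was tracked continuously by NanoLuc luminescence from prosubstrate reduced by living HepG2 cells, at successive time points over 40 h of compound exposure. Cells with reagent were preincubated 5 h at 37 °C before compound addition.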
Background: In qHTS, concentration-response curves come from the screen itself.

A short description of experiment [8]: qHTS RealTime-Glo MT Cell Viability Assay in HEK293 cells - 24 hour (AID 1224886). Further: top concentration of the series differs between compounds; nearly all actives have a fitted effect of over 50% in size. In short, it runs like this: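 Viability tracked continuously by luminescence as live cells reduce a prosubstrate for NanoLuc; HEK293 cells preincubated 5 h, compound-treated at 37 C, and read at 0, 8, 16, 24, 32 and 40 h.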
Experiment [9] in a line: qHTS RealTime-Glo MT Cell Viability Assay in HEK293 cells - 8 hour (AID 1224887). Further: top concentration of the series differs between compounds; nearly all actives have a fitted effect of over 50% in size. The method, boiled down: (§4)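 600 HEK293 cells per well, dispensed already mixed with RealTime-Glo MT reagents. Compound dosing came 5 h later. The same wells were read for luminescence at 0, 8, 16, 24, 32 and 40 h of exposure at 37 C.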
Experiment [10] can be described thus: A CellTox Green Cytotoxicity Assay to monitor cytotoxicity in HEK293 cells - 16 hour (AID 1224888). Further: nearly all actives have a fitted effect of over 35% in size. In short, it runs like this: as §2
Experiment [11] can be described thus: qHTS RealTime-Glo MT Cell Viability Assay in HepG2 cells - 0 hour (AID 1224889). Further: nearly all actives have a fitted effect of over 50% in size. The method, boiled down: as §3
A short description of experiment [12]: A CellTox Green Cytotoxicity Assay to monitor cytotoxicity in HepG2 cells - 8 hour (AID 1224890). Further: nearly all actives have a fitted effect of over 45% in size. The method, boiled down:
as §1

Experiment [13] in a line: qHTS assay to identify small molecule antagonists of the estrogen receptor alpha (ER-alpha) signaling pathway using the BG1 cell line in the presence of 0.1 nM 17-beta-estradiol - cell viability counter screen (AID 1259241). Further: nearly all actives have a fitted effect of over 40% in size. The method, boiled down: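 Live-cell protease activity (CellTiter-Fluor fluorescence, 30 min) was read in the same wells after VM7Luc4E2 cells had been exposed to compounds with 0.1 nM 17beta-estradiol for 22 hr at 37C.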

Experiment [14] can be described thus: qHTS assay to identify small molecule antagonists of the androgen receptor (AR) signaling pathway using the MDA cell line in the presence of 0.5 nM R1881 - cell viability counter screen (AID 1259242). Further: nearly all actives have a fitted effect of over 45% in size. The method, boiled down: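 qHTS format. MDA-kb2 (MMTV-luc, AR/GR responsive) + cpd + 0.5 nM R1881 final, 16 hr 37C/0% CO2 → CellTiter-Fluor 30 min → fluorescence intensity.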

Experiment [15] in a line: qHTS assay to identify small molecule HDAC inhibitors (AID 1259364).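 Further: wild-type HCT-116 cells with endogenous class I/II HDAC activity; top concentration of the series differs between compounds; nearly all actives have a fitted effect of over 45% in size.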 In short, it runs like this: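 Quantitative high-throughput format: overnight-seeded HCT-116 cells got compounds for 2 hr at 37C; HDAC-Glo I/II reagent added, 30 min RT, luminescence measured.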
Experiment [16] is described as follows: qHTS assay to identify small molecule HDAC inhibitors - cell viability counter screen (AID 1259365). The method, boiled down:
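HCT-116 (wild type), 1,500 cells/well, overnight 37C/5% CO2; compound in DMSO 2hr; CellTiter-Glo 30min RT; luminescence read.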

The nature of experiment [17]: qHTS RealTime-Glo MT Cell Viability Assay in HEK293 cells - 0 hour (AID 1224880). The method, boiled down: as §4
The target of experiment [18] is Estrogen receptor (Homo sapiens) (UniProt P03372). In words: qHTS assay to identify small molecule antagonists of the estrogen receptor alpha (ER-alpha) signaling pathway using the BG1 cell line in the presence of 0.1 nM 17-beta-estradiol (AID 1259244). Further: nearly all actives have a fitted effect of over 50% in size. The method, boiled down:
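Reporter is a stably transfected luciferase under four estrogen responsive elements in VM7Luc4E2 cells expressing native full-length ER-alpha; inhibition of 0.1 nM (final) 17beta-estradiol-driven signal over 22 h is read by luminescence.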

Experiment [19] can be described thus: qHTS assay to identify small molecule phospholipidosis (PLD) inducers (AID 1259344; active means well fitted curve in the direction sought with a large enough effect; an effect the other way counts as inactive or inconclusive). The method, boiled down: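 Phospholipid accumulation was scored by imaging: fixed, Hoechst-counterstained HepG2 cells stained with LipidTOX Red after 24 h compound exposure at 37 C. Read-outs were pit count and pit intensity per well or per cell, with amiodarone and DMSO controls.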

Experiment [20] has as its target Androgen receptor (Homo sapiens) (UniProt P10275). In words: qHTS assay to identify small molecule antagonists of the androgen receptor (AR) signaling pathway using the MDA cell line in the presence of 0.5 nM R1881 (AID 1259243). Further: nearly all actives have a fitted effect of over 50% in size. Further: potency means the concentration at half of the fitted maximal effect. In short, it runs like this: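 Antagonist mode quantitative HTS in MDA-kb2 MMTV-luciferase cells, agonist R1881 at 0.5 nM final, 16 hr exposure at 37C and 0% CO2, luminescent detection.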

Unmarked numbers belong to inactive results. Inconclusive results are not listed. Activity calls are given as the source filed them. Unless noted, the call rests on the fitted dose curve; in most records, active means well fitted curve in the direction sought with a large enough effect in the repeat runs; inconclusive means weak or mixed curves; inactive means no such curve, though single readings can be large; an effect the other way counts as inactive or inconclusive.

Chain of Androgen receptor (Homo sapiens) (P10275 whole entry, looked up): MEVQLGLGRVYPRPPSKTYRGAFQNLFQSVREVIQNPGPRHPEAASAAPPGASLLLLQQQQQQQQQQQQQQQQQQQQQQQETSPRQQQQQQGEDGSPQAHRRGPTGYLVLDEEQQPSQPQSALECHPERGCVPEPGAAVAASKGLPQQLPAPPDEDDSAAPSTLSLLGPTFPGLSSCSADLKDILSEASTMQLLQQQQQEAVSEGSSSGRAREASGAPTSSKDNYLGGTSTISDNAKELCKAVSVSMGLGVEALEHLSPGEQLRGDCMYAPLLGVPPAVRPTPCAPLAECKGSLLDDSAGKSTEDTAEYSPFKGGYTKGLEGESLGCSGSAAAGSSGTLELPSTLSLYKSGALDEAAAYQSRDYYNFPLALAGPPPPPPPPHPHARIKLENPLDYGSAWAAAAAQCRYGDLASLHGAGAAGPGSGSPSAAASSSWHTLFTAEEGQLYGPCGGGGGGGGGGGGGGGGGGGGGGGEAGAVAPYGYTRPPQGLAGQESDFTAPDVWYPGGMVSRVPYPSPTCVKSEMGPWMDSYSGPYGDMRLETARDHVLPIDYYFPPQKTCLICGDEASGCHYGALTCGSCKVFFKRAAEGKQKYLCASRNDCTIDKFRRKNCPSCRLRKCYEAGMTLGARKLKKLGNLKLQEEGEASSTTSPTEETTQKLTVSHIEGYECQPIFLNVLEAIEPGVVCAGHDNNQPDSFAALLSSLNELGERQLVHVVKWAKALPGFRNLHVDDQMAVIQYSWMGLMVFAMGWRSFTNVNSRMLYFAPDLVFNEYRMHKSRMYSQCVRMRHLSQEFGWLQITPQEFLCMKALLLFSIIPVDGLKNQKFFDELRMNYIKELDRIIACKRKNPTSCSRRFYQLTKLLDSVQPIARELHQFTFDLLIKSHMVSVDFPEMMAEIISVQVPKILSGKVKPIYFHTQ
Chain of Estrogen receptor (Homo sapiens) (P03372 whole entry, looked up): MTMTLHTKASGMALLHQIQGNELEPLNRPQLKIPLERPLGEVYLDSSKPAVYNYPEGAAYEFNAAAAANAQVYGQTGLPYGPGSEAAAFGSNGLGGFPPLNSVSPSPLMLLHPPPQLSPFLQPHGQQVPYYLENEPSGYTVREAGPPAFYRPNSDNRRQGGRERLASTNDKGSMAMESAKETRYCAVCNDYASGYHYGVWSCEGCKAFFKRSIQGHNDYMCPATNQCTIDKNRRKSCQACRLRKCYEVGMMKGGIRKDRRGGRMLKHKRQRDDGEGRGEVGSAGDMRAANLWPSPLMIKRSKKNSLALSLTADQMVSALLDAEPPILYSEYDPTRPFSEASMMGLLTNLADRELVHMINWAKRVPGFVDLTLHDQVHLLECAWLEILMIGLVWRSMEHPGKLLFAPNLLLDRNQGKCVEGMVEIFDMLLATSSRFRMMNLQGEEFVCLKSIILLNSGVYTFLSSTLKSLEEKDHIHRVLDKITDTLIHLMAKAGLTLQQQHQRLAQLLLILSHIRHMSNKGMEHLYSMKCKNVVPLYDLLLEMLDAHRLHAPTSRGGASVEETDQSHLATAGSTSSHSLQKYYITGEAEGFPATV

With `O=Cc1ccc(C(=O)O)cc1`, the Potency entry in experiment [1], in experiment [2], in experiment [3], in [4], in [5] and in [6] was “inactive” in each case. Moreover, the Potency entry in experiment [10], in [11], in [12] and in [15] was “inactive” in each case. For the same molecule, the result in experiment [7], in [8], in experiment [9], in [13], in [14] and in experiment [16] was inactive.

As to `CN1C(CCl)Nc2cc(Cl)c(S(N)(=O)=O)cc2S1(=O)=O` (configuration not stated), the Potency result in experiment [1], in experiment [17], in [3], in experiment [4], in experiment [5] and in experiment [6] was “inactive” in each case. Besides, the Potency entry in experiment [10], in experiment [11], in experiment [12] and in experiment [19] was “inactive” each time. Further, the call in [7], in [8], in [9], in experiment [13], in experiment [14] and in experiment [18] was inactive. Moreover, the outcome in experiment [16] was inactive.

On to `O=Cc1ccccc1S(=O)(=O)O`, for which the Potency entry in experiment [1], in [2], in experiment [3], in experiment [4], in experiment [5] and in experiment [6] was “inactive” each time. Moreover, the Potency result in experiment [10], in experiment [11], in experiment [12] and in experiment [15] was “inactive” each time. Further, the result in [7], in experiment [8], in experiment [9], in experiment [13], in [14] and in experiment [16] was inactive.

Turning to `Clc1ccc2c(c1)Nc1ccccc1S2`, the Potency entry in [1], in [2], in [3], in experiment [4], in experiment [5] and in [6] was “inactive” each time. The Potency entry in [10], in experiment [11], in experiment [12] and in [15] was “inactive” each time. For the same molecule, the molecule was called inactive in [7], in experiment [8], in [13], in experiment [14], in experiment [18] and in [16]. Moreover, in experiment [20], the Potency was 10.6 µM (active).

As to `O=C[C@@H](O)[C@H](O)[C@H](O)CO`, the Potency result in experiment [1], in experiment [2], in experiment [3], in [4], in experiment [5] and in [6] was “inactive” throughout. Also, the Potency entry in [10], in [11], in experiment [12], in [20] and in experiment [15] was “inactive” each time. For the same molecule, the outcome in experiment [8], in [9], in experiment [13], in experiment [14] and in [16] was inactive.

For `C=CCN1CCc2nc(N)sc2CC1`, the Potency result in experiment [1], in experiment [17], in [3], in experiment [4], in experiment [5] and in experiment [6] was “inactive” throughout. In addition, the Potency entry in experiment [10], in experiment [11], in experiment [12], in experiment [20], in experiment [19] and in experiment [15] was “inactive” each time. Further, the molecule was called inactive in [7], in [8], in experiment [9], in experiment [13] and in experiment [14].

Take `CCCc1ccc(O)c(OC)c1`: the Potency entry in experiment [1], in [17], in [3], in [4], in experiment [5] and in experiment [6] was “inactive” throughout. The Potency entry in experiment [10], in [11], in experiment [12] and in [15] was “inactive” in each case. Further, the molecule was classed as inactive in [7], in experiment [8], in [9], in [13], in [14] and in [18]. Further, the molecule was called inactive in [16].

For `CCCCCCC(O)CO` (configuration not stated), the Potency entry in experiment [1], in [2], in [3], in [4], in [5] and in experiment [6] was “inactive” throughout. Further, the Potency result in experiment [10], in experiment [11] and in [12] was “inactive” in each case. Also, the result in [7], in experiment [8], in [9], in experiment [13], in experiment [14] and in [18] was inactive.

With `CC/C=C/CCCCCCCCCCOC(C)=O`, the Potency entry in [1], in experiment [2], in experiment [3], in experiment [4], in [5] and in experiment [6] was “inactive” each time. Moreover, the Potency entry in [10], in experiment [11], in [12] and in experiment [15] was “inactive” each time. Further, the call in experiment [7], in experiment [8], in experiment [9], in [13], in experiment [14] and in [18] was inactive. The molecule was called inactive in experiment [16].

`CCCCc1ccc(Cl)cc1`: the Potency entry in [1], in experiment [2], in experiment [3], in experiment [4], in [5] and in experiment [6] was “inactive” each time. The Potency result in experiment [10], in experiment [11], in [12] and in [15] was “inactive” each time. Besides, the molecule was classed as inactive in experiment [7], in experiment [8], in experiment [9], in experiment [13], in experiment [14] and in experiment [18]. Further, the call in experiment [16] was inactive.

For `CCCCC(O)/C=C(C)/C=C/C=C/C(=O)N1CCCC1=O` (configuration not stated), the Potency entry in experiment [1], in experiment [2], in experiment [3], in experiment [4], in experiment [5] and in experiment [6] was “inactive” throughout. The Potency entry in experiment [10], in experiment [11], in experiment [12] and in experiment [15] was “inactive” each time. Further, the call in [7], in experiment [8], in [9], in [13], in experiment [14] and in experiment [18] was inactive. The molecule was called inactive in experiment [16].

`CCCC(C)C(O)CC` (configuration not stated): the Potency result in [1], in experiment [2], in experiment [3], in [4], in experiment [5] and in experiment [10] was “inactive” in each case. Further, the Potency entry in experiment [11], in experiment [12] and in experiment [15] was “inactive” throughout. The molecule was called inactive in experiment [7], in experiment [8], in experiment [9], in experiment [13] and in experiment [14].

As to `Cc1ccc(OC(=O)CC(C)C)cc1`, the Potency entry in [1], in [2], in experiment [3], in experiment [4], in experiment [5] and in experiment [6] was “inactive” throughout. Moreover, the Potency entry in [10], in [11], in [12] and in experiment [15] was “inactive” throughout. For the same molecule, the molecule was called inactive in experiment [7], in [8], in experiment [9], in experiment [13], in [14] and in [16].
